Laboratory results published in PubChem BioAssay.
Activity calls are given as the source filed them. Unless noted, no rule for the calls is given here.

Assays:
[1] = test system: Wnt5a (protein binding on small-molecule microarray); experiment: small molecules binding Wnt5a protein – biophysical, small-molecule microarray, 635/667 nm fluorescence, primary screen (AID 1142); conditions: 635 nm fluorescence, higher = more signal;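 also: fluorescence read at 667 nm with signal to noise per printed feature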
[2] = ATP-based viability of Huh7 replicon cells – cell-based, CellTiter-Glo luminescence, basal, 48 h, cytotoxicity control for HCV replication inhibitor project, primary screen (AID 1143); conditions: higher = more signal, called active from +8 up or from −8 down;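 also: Huh7 hepatoma cells carrying a hepatitis C replication reporter with no stimulus; test concentration not given here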
[3] = Pseudomonas biofilm growth suppression – PAO1 strain, BacTiter-Glo luminescence, LB-PBS, primary screen (AID 1144); conditions: P. aeruginosa PAO1 biofilm, 12 h, higher = more signal
[4] = basal CRE-LacZ reporter activity in PC12 – cell-based, unstimulated, primary screen (AID 1145); conditions: no forskolin, luminescence, 4.5 h, higher = more signal, called active from +8 up or from −8 down
[5] = forskolin-driven CRE-LacZ activity in PC12 – cell-based, CRE-LacZ reporter, forskolin-stimulated, primary screen (AID 1146); conditions: luminescence, 4.5 h, higher = more signal, called active from +8 up or from −8 down;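 also: PC12 cells with 6xCRE LacZ reporter stimulated by forskolin 10 µM; beta-galactosidase reporter signal reflecting CREB driven transcription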
[6] = biological target: Streptavidin (Streptomyces avidinii) (UniProt P22629); experiment: compounds binding control protein streptavidin – biophysical, small-molecule microarray, 635/667 nm fluorescence, artefact control for SMM compound annotation, primary screen (AID 1147); conditions: higher = more signal;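 also: signal reflects streptavidin binding to arrayed compounds as a control protein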
Chain of Streptavidin (Streptomyces avidinii) (P22629 whole entry, looked up): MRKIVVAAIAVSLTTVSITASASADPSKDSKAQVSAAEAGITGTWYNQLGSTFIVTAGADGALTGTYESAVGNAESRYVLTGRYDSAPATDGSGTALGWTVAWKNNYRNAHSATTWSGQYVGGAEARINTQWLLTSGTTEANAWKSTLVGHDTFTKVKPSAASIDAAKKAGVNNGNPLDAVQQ

[7] = probe aInhba binding on compound microarray – biochemical, small-molecule microarray, 635/667 nm fluorescence, primary screen (AID 1148); conditions: higher = more signal;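 also: score merges 667nm spot fluorescence with signal-to-noise for antibody binding to printed compounds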
Torsin-1A (Homo sapiens) [8] = biological target: Torsin-1A (Homo sapiens) (UniProt O14656); experiment: TOR1A wild-type binding on microarray – cell lysate, small-molecule microarray, lysate, 635/667 nm, primary screen (AID 1149); conditions: COS7 hTOR1A-WT lysate, 635 nm fluorescence, higher = more signal
Chain of Torsin-1A (Homo sapiens) (O14656 whole entry, looked up): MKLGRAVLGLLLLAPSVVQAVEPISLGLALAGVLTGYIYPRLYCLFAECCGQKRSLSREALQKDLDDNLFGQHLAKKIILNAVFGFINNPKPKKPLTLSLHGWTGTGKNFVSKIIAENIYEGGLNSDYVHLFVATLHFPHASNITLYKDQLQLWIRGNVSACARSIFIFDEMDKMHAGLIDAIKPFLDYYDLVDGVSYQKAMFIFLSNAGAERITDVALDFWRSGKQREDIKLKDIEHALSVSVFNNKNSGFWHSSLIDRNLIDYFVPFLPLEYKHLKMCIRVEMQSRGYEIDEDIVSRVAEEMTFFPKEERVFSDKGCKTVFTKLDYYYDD

Torsin-1A (Homo sapiens) [9] = biological target: Torsin-1A (Homo sapiens) (UniProt O14656); experiment: torsin A mutant lysate binding on microarrays – cell lysate, small-molecule microarray, COS7 lysate, 635/667 nm fluorescence, primary screen (AID 1150); conditions: COS7 hTOR1A mutant lysate, 635 nm fluorescence, higher = more signal;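 also: score pools 667 nm emission and signal to noise measuring lysate protein binding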
[10] = test system: Sonic hedgehog protein (Shh); experiment: Sonic hedgehog microarray binding compounds – biochemical, small-molecule microarray, 635/667 nm fluorescence, primary screen (AID 1151); conditions: 635 nm fluorescence, higher = more signal;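 also: Shh protein binding to compounds spotted on small-molecule microarray slides; score combines spot fluorescence intensity with signal-to-noise across triplicate slides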

SMILES	composite z-score [1]	z-score [2]	z-score [3]	z-score [4]	z-score [5]	composite z-score [6]	composite z-score [7]	composite z-score (Torsin-1A (Homo sapiens) [8])	composite z-score (Torsin-1A (Homo sapiens) [9])	composite z-score [10]
COc1ccc(C#Cc2ccc3c(c2)[C@]2(C(=O)N3)[C@H](c3ccc(O)cc3)N3[C@H](c4ccccc4)[C@H](c4ccccc4)OC(=O)[C@H]3[C@@H]2C(=O)N2CCc3cc(OC)c(OC)cc3C2)cc1	0.636	-0.678 (inactive)	-0.0604 (inactive)	0.155 (inactive)	0.102 (inactive)	1.13	-0.0521	0.135	0.0243	1.78
Cc1ccc(C2C3C(=O)CC4C(=O)N(c5ccccc5)C(=O)C4C3CN2S(=O)(=O)c2ccc(C)cc2)cc1 (stereo not given)	0.731	-0.966 (inactive)	0.538 (inactive)	-0.826 (inactive)	-0.743 (inactive)	0.525	0.255	0.0484	0.392	0.205
CC(CO)N1C(=O)[C@@H]2C3C(=O)OCCC/C=C\[C@H]3OC23C=CCN(CCN2CCOCC2)C(=O)[C@@H]13 (stereo not given in full)	0.0719	0.795 (inactive)	-1.1 (inactive)	-0.476 (inactive)	-0.183 (inactive)	-0.254	-0.201	-0.951	-0.776	1.21
COC(=O)[C@@]1(Cc2ccccc2)[C@H]2c3cc(C(=O)N(C)C)n(CCc4c[nH]c5ccc(O)cc45)c3C[C@H]2CN1C(=O)c1ccccc1	0.0434	-1.51 (inactive)	0.562 (inactive)	0.0041 (inactive)	0.1 (inactive)	0.0497	0.0878	-0.343	0.604	0.647
CS(=O)(=O)CCOC(=O)C1=CC(CCCO)=CC(C2CC2)N(Cc2cc3c(cc2Br)OCO3)C=C1C(=O)OCCS(C)(=O)=O (stereo not given)	0.0339	-0.737 (inactive)	-0.453 (inactive)	-0.0424 (inactive)	0.926 (inactive)	0.635	-0.0695	0.913	1.03	0.358
CC(C)[Si](C#CCCCC#N)(Oc1ccccc1Br)C(C)C	0.0696	-0.0761 (inactive)	0.0648 (inactive)	-0.519 (inactive)	-0.0887 (inactive)	0.525	-0.15	0.42	0.222	0.544
COC(=O)[C@@]1(Cc2ccc(F)cc2)[C@H]2c3cc(C(=O)N(C)C)n(Cc4cc(C)n(C)n4)c3C[C@H]2CN1C(=O)c1ccccc1	0.692	-0.617 (inactive)	-0.0119 (inactive)	0.779 (inactive)	0.455 (inactive)	0.678	0.302	0.149	0.0322	0.303
CN1C(=O)C2C=CC(C(O)c3ccccc3)N(N3CCCCC3)C2C1=O (stereo not given)	0.691	0.573 (inactive)	-0.127 (inactive)	0.819 (inactive)	0.584 (inactive)	0.479	0.0301	0.305	1.14	-0.689
COCC(=C=CC[C@@H](O)c1ccc(OCCO)cc1)C[C@@H](O)c1ccccn1	0.117	0.0073 (inactive)	0.0661 (inactive)	-0.0602 (inactive)	2.62 (inactive)	0.556	0.0001	0.0308	-0.467	1.04
O=C(NC1CC1)[C@@H]1c2ccccc2C(=O)N(C2Cc3ccccc3C2)[C@H]1c1ccc(CO)cc1	0.336	0.192 (inactive)	-0.994 (inactive)	0.854 (inactive)	-0.987 (inactive)	-0.286	0.116	0.795	1.28	1.05
CO[C@H]1O[C@H](CO)[C@@H](OC(=O)Nc2ccc(Oc3ccccc3)cc2)[C@H](OC(=O)Nc2ccc3c(c2)OCO3)[C@@H]1OC(=O)Nc1ccc2c(c1)OCO2	1.31	-2.74 (inactive)	-0.168 (inactive)	0.502 (inactive)	-0.917 (inactive)	0.894	0.415	0.626	1.58	1.66
CCCCN1CC=CC23O[C@@H]4C=CCOC(=O)[C@@H]4[C@H]2C(=O)N(CCCCCCO)[C@@H]3C1=O (stereo not given in full)	-0.575	0.205 (inactive)	1.05 (inactive)	-0.0899 (inactive)	1.12 (inactive)	-1.35	-0.249	-0.873	-0.748	-0.711
CN(C)CCCCCCNC(=O)[C@@H]1C[C@@H]2C(=O)N3CCC[C@H]3C(=O)N2[C@@H]1c1ccc(O)cc1	0.21	-0.892 (inactive)	-0.999 (inactive)	0.561 (inactive)	-0.439 (inactive)	-0.331	0.138	1.4	1.46	2.17
O=C1C2C=CC(C(O)C=Cc3ccc([N+](=O)[O-])cc3)N(Nc3ccccc3F)C2C(=O)N1c1ccccc1 (stereo not given)	0.265	-0.071 (inactive)	0.0113 (inactive)	-0.424 (inactive)	-0.156 (inactive)	1.77	0.095	0.422	0.31	-0.0025
CCCCN1CC=CC23O[C@@H]4/C=C\CCCOC(=O)C4[C@H]2C(=O)N(CCCO)[C@@H]3C1=O (stereo not given in full)	-0.311	0.275 (inactive)	0.0302 (inactive)	-0.0778 (inactive)	0.241 (inactive)	-1.3	-0.105	-1.36	-1.64	-0.0567
CC(C)[C@@H](C(=O)O)n1cc(C2(O)CCCCC2)nn1	0.265	-0.671 (inactive)	-0.78 (inactive)	-0.23 (inactive)	-0.669 (inactive)	0.306	-0.101	-0.0244	0.404	0.151
CC(C)[Si](C#CCCCC#N)(O[C@H](c1ccccc1)c1cn(Cc2cccc(Cl)c2)nn1)C(C)C	0.182	-2.2 (inactive)	-0.603 (inactive)	-0.215 (inactive)	-0.859 (inactive)	-0.0708	0.0614	1.42	0.392	1.21
O=C(O)[C@@]1(CCS(=O)(=O)c2ccccc2)N=C(c2ccc(OCCCO)cc2)O[C@H]1c1ccccc1	-0.111	-0.798 (inactive)	0.0288 (inactive)	-0.23 (inactive)	-0.324 (inactive)	1.34	0.102	1.43	1.79	-0.338
C=C(CCCC)/C(=C/C[C@H](OC(C)=O)c1ccccc1OCCO)c1cnc2ccccc2c1	0.382	-1.45 (inactive)	0.489 (inactive)	4.07 (inactive)	0.55 (inactive)	0.36	-0.157	0.0711	0.878	1.49
CC(C)C(=C=CC[C@H](O)c1ccc(CO)o1)CCO	-0.0164	0.243 (inactive)	-0.0587 (inactive)	1.87 (inactive)	1.33 (inactive)	0.0515	-0.0963	0.385	0.291	1.71
C=CCNC(=O)[C@H]1[C@@H]2C(=O)O[C@@H](c3ccccc3)[C@@H](c3ccccc3)N2[C@@H](c2ccc(O)cc2)[C@]12C(=O)Nc1ccc(C#CCCO)cc12	-0.169	0.0368 (inactive)	0.722 (inactive)	0.452 (inactive)	-0.67 (inactive)	-0.374	-0.152	-0.944	-0.187	0.717
COc1ccc([Si](C)(C)[C@H]2[C@H](CCn3cc([C@H](O)c4ccccc4)nn3)O[C@@]3(C(=O)N(C)c4ccccc43)[C@@H]2C)cc1	-0.319	-3.31 (inactive)	-0.573 (inactive)	2.69 (inactive)	-1.28 (inactive)	-0.814	-0.0221	-0.71	-0.193	1.36
[N-]=[N+]=NCc1ccccc1C[C@@]1(C(=O)NCC(O)CO)N=C(c2ccc(OCCCO)cc2)O[C@@H]1c1ccccc1 (stereo not given in full)	0.423	-4.03 (inactive)	0.141 (inactive)	1.8 (inactive)	0.617 (inactive)	-0.0302	0.0377	0.237	1.14	-0.982
C=CC[C@]1(C(N)=O)N=C(c2ccc(OCCCO)cc2)O[C@H]1c1ccccc1	0.555	-1.01 (inactive)	-0.717 (inactive)	0.652 (inactive)	-0.806 (inactive)	0.186	-0.168	2.79	2.33	-0.406
COc1cc2c(cc1O)C=[N+](Cc1cc3c(cc1Br)OCO3)CC2	-0.234	-2.14 (inactive)	-0.304 (inactive)	-0.671 (inactive)	0.945 (inactive)	-1.88	-0.154	-0.39	-0.945	-0.216
O=C1O[C@@H](c2ccccc2)[C@@H](c2ccccc2)N2[C@@H](c3ccccc3OCCO)[C@]3(C(=O)Nc4ccc(C#CC5(O)CCCCCC5)cc43)[C@@H](C(=O)N3CCN(c4ncccn4)CC3)[C@H]12	0.133	-2.72 (inactive)	0.703 (inactive)	0.209 (inactive)	2.96 (inactive)	0.077	0.0074	0.987	0.808	1.11
O=C1OCCC=C[C@H]2OC34C=CCN(Cn5nnc6ccccc65)C(=O)[C@H]3N(CCO)C(=O)[C@@H]4C12 (stereo not given in full)	-0.83	-0.208 (inactive)	-1.39 (inactive)	-1.3 (inactive)	-0.688 (inactive)	-1.48	-0.251	-1.01	-1.32	-0.61
CCCCN1CC=CC23O[C@@H]4/C=C\CCCOC(=O)C4[C@H]2C(=O)N(CCCCCO)[C@@H]3C1=O (stereo not given in full)	0.0311	-0.103 (inactive)	0.0433 (inactive)	0.333 (inactive)	-0.391 (inactive)	-1.43	-0.211	-0.0808	0.777	-0.695
C=CCN1C(=O)[C@]2(Cc3ccccc3)N=C(c3ccc(OCCCO)cc3)O[C@@H]2c2ccccc21	0.611	-3.85 (inactive)	0.000807 (inactive)	2.97 (inactive)	-1.79 (inactive)	0.752	0.13	0.443	0.842	1.79
